WRN inhibitor – qHTS for Inhibitors of WRN Helicase; Bifunctional 3'-5' exonuclease/ATP-dependent helicase WRN (Homo sapiens), Q14191; WRN helicase unwinding, fluorescent forked duplex, kinetic; Potency, µM (doses to about 114 µM), inactives show top-dose activity change, negative = inhibition, actives largely listed as inhibitors; 360,000 tested, 0.46% active; AID 651768, 2012; note: % is set by controls: 0 for no effect and ±100 for the full control effect; nearly all actives have a fitted effect of over 55% in size
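WRN at 20 nM final preincubated with compound 15 min at room temperature; reaction started with 100 nM fluorophore/quencher forked duplex oligonucleotide and 2 mM ATP final. Unwinding followed kinetically by red fluorescence (ex 525, em 598 nm).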
Pol beta inh – qHTS Assay for Inhibitors of DNA Polymerase Beta | 340,000 tested, 1.3% active | Potency, µM (titrated, usually from 114 µM), without a hit: at the top dose activity change, negative = inhibition, usual class: inhibitors | Pol beta primer extension/strand displacement, fluorescence kinetic | P06746 | AID 485314, 2010; note: % is set by controls: 0 for no effect and ±100 for the full control effect
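Pol beta (10 nM) and compounds were preincubated 15 min at room temperature, then 50 nM substrate (final) started primer extension/strand displacement. Reads were taken at 0 and 10 min; concentration-response data were fitted to a four-parameter Hill equation.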
POLH inh – qHTS for Inhibitors of Polymerase Eta; Potency, µM (highest dose often 114 µM), for inactives: at the highest dose activity change, negative = inhibition, usual class: inhibitors; recombinant Pol eta, fluorescent DNA replication assay; DNA polymerase eta (Homo sapiens), Q9Y253; 390,000 tested, 1.2% active; note: % is set by controls: 0 for no effect and ±100 for the full control effect
Target sequence (Q9Y253 whole entry, looked up): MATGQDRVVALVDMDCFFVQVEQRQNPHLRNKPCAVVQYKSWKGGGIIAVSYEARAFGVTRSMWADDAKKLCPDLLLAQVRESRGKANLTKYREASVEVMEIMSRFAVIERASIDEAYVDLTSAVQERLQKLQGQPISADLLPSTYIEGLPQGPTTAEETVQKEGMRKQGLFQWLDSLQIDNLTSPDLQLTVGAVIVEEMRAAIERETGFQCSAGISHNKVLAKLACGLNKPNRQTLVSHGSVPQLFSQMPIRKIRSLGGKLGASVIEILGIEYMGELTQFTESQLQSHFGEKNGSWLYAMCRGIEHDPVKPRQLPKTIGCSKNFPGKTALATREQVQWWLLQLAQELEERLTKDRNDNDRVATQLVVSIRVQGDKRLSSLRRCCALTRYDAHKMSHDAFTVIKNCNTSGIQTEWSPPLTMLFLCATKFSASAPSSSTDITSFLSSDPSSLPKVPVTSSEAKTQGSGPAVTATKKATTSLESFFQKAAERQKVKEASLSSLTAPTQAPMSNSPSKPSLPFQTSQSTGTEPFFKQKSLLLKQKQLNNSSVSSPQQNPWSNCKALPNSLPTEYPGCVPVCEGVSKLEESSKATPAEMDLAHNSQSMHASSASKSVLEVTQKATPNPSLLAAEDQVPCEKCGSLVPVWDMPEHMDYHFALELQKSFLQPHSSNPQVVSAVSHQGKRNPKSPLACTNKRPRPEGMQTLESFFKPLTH
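Pol eta at 10 nM preincubated with compounds 15 min at room temperature; reaction started with fluorescent substrate (50 nM final) and read kinetically at 0 and 10 min.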
Pol iota inh – qHTS for Inhibitors of Polymerase Iota; Pol iota fluorescent replication assay, 10 min; Potency, µM (top dose mostly 115 µM), for the others: at the highest dose activity, negative = inhibition, usual class: inhibitors; 390,000 tested, 1% active; AID 588590, 2011
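Fluorescent replication assay read twice, at 0 min and 10 min after adding 50 nM (final) substrate. Enzyme (10 nM) and compounds were first incubated 15 min at room temperature; enzyme-free buffer wells were negative controls.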
Pol kappa inh – qHTS for Inhibitors of Polymerase Kappa. purified Pol kappa, fluorescent DNA synthesis assay, 10 min. Potency, µM (titrated, usually from 107 µM), for inactives: at the highest dose activity, negative = inhibition, most hits filed as inhibitors. 400,000 tested, 0.53% active. AID 588579, 2011; note: % is set by controls: 0 for no effect and ±100 for the full control effect
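Kinetic fluorescence readout at 0 and 10 min followed reaction start with substrate at 50 nM final. Beforehand, enzyme (10 nM Pol kappa) stood 15 min with compound at room temperature; buffer-only wells were negative controls.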
FEN1 inhibitor – qHTS Assay for the Inhibitors of Human Flap endonuclease 1 (FEN1); Recombinant FEN1 flap cleavage, fluorescence, 15 min; Potency, µM (doses to about 114 µM), for the others: top-dose activity change, negative = inhibition, hits mostly inhibitors; 390,000 tested, 0.35% active; AID 588795, 2011; note: % is set by controls: 0 for no effect and ±100 for the full control effect; nearly all actives have a fitted effect of over 65% in size
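Reaction started by adding substrate (50 nM final) to 10 nM enzyme after 15 min room-temperature compound preincubation. Reads at 0 and 15 min, with data normalized and fitted to a four-parameter Hill equation.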
Active calls of the source: *; u = inconclusive; x = no result shown; [ ] = remark or other dose. Rows were chosen to be rich in hits. Some 2.4% of all compounds tested hit in one or more screens of this group. Calls come from the whole dose curve; as a rule, active = well fitted curve in the direction sought with a large enough effect; inconclusive = small, poorly fitted or top-dose-only effect, or another doubt; inactive = no such curve, though single readings can be large; an effect the other way counts as inactive or inconclusive. Potency is the fitted concentration of half-maximal effect.

SMILES	WRN inhibitor	Pol beta inh	POLH inh	Pol iota inh	Pol kappa inh	FEN1 inhibitor
Cc1ccccc1S(=O)(=O)NC(=O)C1(C)CCN1C(=O)C/C=C/c1ccccc1 (configuration not stated)	-3%	x	x	x	x	x
COC(=O)/C(=C/Nc1ccc(O)cc1)[N+](=O)[O-]	-6%	16%	-10%	7.1µM*	-7%	-23%
COc1ccc(CNC(=O)c2cccn2-c2nnc(N3CCCCC3)s2)c(OC)c1	x	-14%	-6%	-14%	-17%	-5%
O=C(NNC(=O)c1ccccc1Cl)c1ccccc1Cl	-2%	89µM*	-22%	27%	-1%	10%
CCN(c1ccccc1)S(=O)(=O)c1cc(C(=O)OC(C)C(=O)Nc2ccc3c(c2)OCCO3)ccc1C (configuration not stated)	-10%[11.6 µM]	10µM*	u	u	u	1%
O=C(CSc1nnc(Cc2csc(Nc3cccc(Cl)c3)n2)o1)N1CCc2ccccc21	-36%	1%	u	79µM*	-28%	-2%
CCOc1ccc(CNC(=O)CCn2c(=O)c3cccn3c3cccnc32)cc1	x	0%	-6%	13%	-21%	3%
COc1ccc(Br)cc1/C=N/NC(=O)c1cccnc1	-32%	24%	19%	-24%	-8%	12%
Cc1ccc(S(=O)(=O)Nc2ccc(O)c(Sc3ncn[nH]3)c2)cc1	-1%	-2%	-18%	18%	-1%	-9%
COc1cc(C2CC(=O)c3c(O)cc(O)cc3O2)ccc1O (configuration not stated)	3%	u	-24%	24%	11%	-7%
Cc1ccc(C(=O)O/N=C(\N)c2ccc(Br)cc2)cc1	-2%[57.1 µM]	u	-22%	89µM*	-23%	-5%
Oc1ccc(N=C/C=C/c2ccc(Br)cc2)cc1-c1nc2ccccc2s1	x	13µM*	x	x	x	x
O=C(CC1NCCNC1=O)Nc1cccc(F)c1 (configuration not stated)	x	-23%	-9%	-12%	-7%	11%
CC(C)CNC(=O)C1C(=O)Nc2ccccc2C(=O)N1C1CCCCC1 (configuration not stated)	8%	x	x	x	x	x
O=C(COc1ccccc1Cl)Nc1cc(NC(=O)COc2ccccc2Cl)cc(C(=O)O)c1	-34%	79µM*	-17%	140%	-13%	4%
O=C(NCc1ccco1)C1Cc2ccccc2CN1S(=O)(=O)c1ccccc1F (configuration not stated)	u	x	10µM*	13µM*	u	-21%
O=C(N/N=C/c1ccncc1)c1cc2c(ccc3ccccc32)o1	-7%	1%	u	9%	-2%	-18%
Cc1ccc(Nc2nc(NCc3ccco3)nc3nccnc23)cc1C	x	x	x	0%	-14%	-15%
CC(C)c1ccc(S(=O)(=O)/N=C2/C=C(Sc3ncn[nH]3)C(=O)c3ccccc32)cc1	32µM*	22µM*	13µM*	3.5µM*	79µM*	79µM*
COc1ccc(C(=O)NCCN2CCC(n3c(=O)[nH]c4ccccc43)CC2)cc1F	-1%	x	x	x	x	x
Nc1nc2ccccc2cc1C(=O)NCc1cccs1	-4%	x	x	x	x	x
Cc1cc2c(cc1S(=O)(=O)N1CCC(C(N)=O)CC1)OCC(=O)N2	x	-4%	-2%	4%	-7%[60.1 µM]	-1%
O=C(COc1ccc(/C=N/NC(=O)c2cc3ccccc3o2)cc1Br)Nc1ccccc1	-15%	5.6µM*	0.89µM*	u	-5%	u
O=c1cc(O)c2c(=O)n(C3CCCCC3)c3ccccc3c2o1	-18%[57.1 µM]	45µM*	u	u	-23%	-4%
COc1ccc(/C=N/Nc2cc(C)nc3ccccc23)cc1	u	79µM*	u	u	-23%	40µM*
SMILES	WRN inhibitor	Pol beta inh	POLH inh	Pol iota inh	Pol kappa inh	FEN1 inhibitor
COc1ccc(NC(=O)CCNS(=O)(=O)c2ccc3c(c2)CCCC(=O)N3)cc1	x	24%	2%	1%	3%	-6%
Cc1nc2nc(NC(=O)CC(C)C)[nH]n2c(=O)c1Cc1ccccc1	x	1%	-16%	2%	-7%	-7%
CCOC(=O)c1c(C)n(-c2ccccc2)c2ccc(OC(=O)c3ccccc3NC(=O)C(C)(C)C)cc12	x	-1%	-11%	u	-23%	-20%
Nc1nc2c(s1)COc1ccccc1-2	6%	-2%	-7%	48%	15%	-3%
COC(=O)C1=C(SC)N(c2ccccc2)C(c2ccccc2)CC1=O (configuration not stated)	u	0%	-2%	13%	89µM*	-2%
O=C(NNc1c2ccccc2nc2ccccc12)c1ccc(O)cc1	-4%[11.6 µM]	79µM*	-6%	-6%	-10%[60.1 µM]	u
C#CCOCCOCCOCCNc1nc(N2CCN(C(=O)CCCCCCCCCCNC(=O)[C@H](CO)n3cc(CCCSC)nn3)CC2)nc(N2CCN(C(=O)CCCCCCCCCCNC(=O)[C@H](CCCN=C(N)N)n3cc(C[C@@H](C)CC)nn3)CC2)n1	u	x	u	u	-16%	22µM*
Cc1ccc2c(c1)Oc1ccc([N+](=O)[O-])cc1C(=O)N2	9%	34%	4%	26%	-8%	-1%
CC(C)c1ccc[n+](-c2nc([O-])sc2C=O)c1	-3%	12%	-12%	0%[58.9 µM]	-7%	5%
O=C(Nc1ccncc1)c1cc2ccccc2cc1O	-19%	x	-12%	7.9µM*	-1%	3%
Cc1nc(N=Nc2cc(S(=O)(=O)O)ccc2S(=O)(=O)O)c(COP(=O)(O)O)c(C=O)c1O	x	x	x	x	2µM*	x
O=C(O)C1Nc2c(C(F)(F)F)ccc(Cl)c2C2C=CCC12 (configuration not stated)	-11%	45µM*	u	u	-6%	10%
Cc1ccc(-n2nc3c(N4CCC(C(=O)NCc5ccccc5C)CC4)nnc(C)c3c2C)cc1	-15%[11.6 µM]	89µM*	50µM*	u	2%	9%
O=C1CS/C(=N/N=C/c2ccccc2)N1c1ccc(O)cc1	-18%	-4%	-11%	110%	-4%	-4%
CC(=O)N1CCc2c(sc(NC(=O)CSc3ccccc3)c2-c2nc3ccccc3s2)C1	x	4%	u	u	-12%[60.1 µM]	7%
